# In the supplement of paper PMC8728848:
# Many of the other results were omitted from the sample, so the strongest signals are more common in it than they were.
# B1: SP15308B-bot-339-22-339 (Bacteroides ovatus) (protein)
# chain: NEWEDEQYEQYVSFKAPIASGSDGVTTIYVRYKDNGKVTYQLPIIVSGSTVNSQDRDIHIAVDKDTLKTLNIERFSLYRPELWYTEMEEDKYEFPETVHIPAGSCVELLNIDFNLQDIDMLEKWVLPLTIVDDGSYAYQSHPRKNYAKALLKVVPFNNYSGSYTASSMKVYTYINGKPDTNARTTDKRTGYVVDNNSIFFYAGLINEDMDKDMRKKYKINVHFKEDGTLDMKQDDPSNEMEFELIGTPTYSSTSVMDATRPYLERRYVQIMFEYDFQDFTYGGSGTEVIPIKYRVAGSMTLLRNINTQIPDEDQQIEW
# Tests used:
# Assay in all cases: glycan array binding signal (z-score within array); higher = stronger binding
# Conditions in all cases: glycan notation: IUPAC condensed, linker removed
# GalNAc(a1-3)Gal = biological target: GalNAc(a1-3)Gal
# Procedure, shortened: (§1)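 Arrays were curated from the Consortium for Functional Glycomics database, 3228 in total, and kept only where the protein sequence was available. Binding is expressed as a within-array Z-score. This score was averaged across arrays of the same protein sequence at different concentrations or buffers and across linkers, and negative values can be read as non-binding.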
# Glc(a1-4)Glc = biological target: Glc(a1-4)Glc
# Procedure, shortened: as §1
# GlcA(b1-3)Gal = biological target: GlcA(b1-3)Gal
# Procedure, shortened: as §1
# [1] = biological target: GlcNAc(a1-4)Gal(b1-4)GlcNAc(b1-3)Gal(b1-4)Glc
# Procedure, shortened: as §1
# [2] = biological target: GlcNAc(a1-6)Gal(b1-4)GlcNAc
# Procedure, shortened: as §1
# [3] = biological target: GlcNAc(b1-2)[GlcNAc(b1-4)]Man(a1-3)[GlcNAc(b1-4)][GlcNAc(b1-2)[GlcNAc(b1-6)]Man(a1-6)]Man(b1-4)GlcNAc(b1-4)[Fuc(a1-6)]GlcNAc
# Procedure, shortened: as §1
# [4] = biological target: GlcNAc(b1-4)GlcNAc(b1-4)GlcNAc
# Procedure, shortened: as §1
# [5] = biological target: GlcNAc(b1-4)GlcNAc(b1-4)GlcNAc(b1-4)GlcNAc(b1-4)GlcNAc
# Procedure, shortened: as §1
# Neu5Ac(a2-3)Gal = biological target: Neu5Ac(a2-3)Gal
# Procedure, shortened: as §1
# [6] = biological target: Neu5Ac(a2-3)Gal(b1-3)GlcNAc(b1-2)Man(a1-3)[Neu5Ac(a2-3)Gal(b1-3)GlcNAc(b1-2)Man(a1-6)]Man(b1-4)GlcNAc(b1-4)GlcNAc
# Procedure, shortened: as §1
# [7] = biological target: Neu5Ac(a2-3)Gal(b1-3)]Neu5Ac(a2-3)Gal(b1-4)]GlcNAc
# Procedure, shortened: as §1
# [8] = biological target: Neu5Ac(a2-3)Gal(b1-4)GlcNAc(b1-2)[Neu5Ac(a2-3)Gal(b1-4)GlcNAc(b1-4)]Man(a1-3)[GlcNAc(b1-4)][Neu5Ac(a2-3)Gal(b1-4)GlcNAc(b1-2)[Neu5Ac(a2-3)Gal(b1-4)GlcNAc(b1-6)]Man(a1-6)]Man(b1-4)GlcNAc(b1-4)GlcNAc
# Procedure, shortened: as §1
# [9] = biological target: Neu5Ac(a2-3)Gal(b1-4)GlcNAc(b1-3)Gal(b1-4)GlcNAc(b1-3)GalNAc
# Procedure, shortened: as §1
# [10] = biological target: Neu5Ac(a2-3)Gal(b1-4)[Fuc(a1-3)]GlcNAc(b1-3)GalNAc
# Procedure, shortened: as §1
# [11] = biological target: Neu5Ac(a2-3)[GalNAc(b1-4)]Gal(b1-4)Glc
# Procedure, shortened: as §1
# [12] = biological target: Neu5Ac(a2-6)Gal(b1-4)GlcNAc(b1-2)Man(a1-3)[Gal(b1-4)GlcNAc(b1-2)Man(a1-6)]Man(b1-4)GlcNAc(b1-4)GlcNAc
# Procedure, shortened: as §1
# [13] = biological target: Neu5Ac(a2-6)Gal(b1-4)GlcNAc(b1-2)Man(a1-3)[Neu5Ac(a2-6)Gal(b1-4)GlcNAc(b1-2)Man(a1-6)]Man(b1-4)GlcNAc(b1-4)[Fuc(a1-6)]GlcNAc
# Procedure, shortened: as §1
# [14] = biological target: Neu5Ac(a2-6)Gal(b1-4)GlcNAc(b1-2)Man(a1-6)Man(b1-4)GlcNAc(b1-4)GlcNAc
# Procedure, shortened: as §1
# [15] = biological target: Neu5Ac(a2-6)Gal(b1-4)GlcNAc(b1-2)[Neu5Ac(a2-6)Gal(b1-4)GlcNAc(b1-6)]Man(a1-6)[Neu5Ac(a2-6)Gal(b1-4)GlcNAc(b1-2)Man(a1-3)][GlcNAc(b1-4)]Man(b1-4)GlcNAc(b1-4)GlcNAc
# Procedure, shortened: as §1
# [16] = biological target: Neu5Ac(a2-6)Gal(b1-4)GlcNAc(b1-3)Gal(b1-4)GlcNAc(b1-3)Gal(b1-4)GlcNAc(b1-2)Man(a1-3)[Neu5Ac(a2-6)Gal(b1-4)GlcNAc(b1-3)Gal(b1-4)GlcNAc(b1-3)Gal(b1-4)GlcNAc(b1-2)Man(a1-6)]GalNAc
# Procedure, shortened: as §1
# [17] = biological target: Neu5Ac(a2-6)Gal(b1-4)GlcNAc(b1-3)GalNAc
# Procedure, shortened: as §1
# [18] = biological target: Neu5Ac(a2-6)GalNAc(b1-4)GlcNAc6S
# Procedure, shortened: as §1
# [19] = biological target: Neu5Ac(a2-8)Neu5Ac(a2-3)[Gal(b1-3)GalNAc(b1-4)]Gal(b1-4)Glc
# Procedure, shortened: as §1
# [20] = biological target: Neu5Ac(a2-8)Neu5Ac(a2-8)Neu5Ac(a2-3)Gal(b1-4)Glc
# Procedure, shortened: as §1
# [21] = biological target: Neu5Gc(a2-3)Gal(b1-3)GlcNAc
# Procedure, shortened: as §1
# [22] = biological target: Neu5Gc(a2-8)Neu5Gc(a2-3)Gal(b1-4)GlcNAc
# Procedure, shortened: as §1
binder,measurement,setting,value
B1,glycan array binding signal (z-score),GalNAc(a1-3)Gal,3.52
same,glycan array binding signal (z-score),Glc(a1-4)Glc,0.066
same,glycan array binding signal (z-score),GlcA(b1-3)Gal,0.229
same,glycan array binding signal (z-score),[1],-0.022
same,glycan array binding signal (z-score),[2],-0.154
same,glycan array binding signal (z-score),[3],-0.263
same,glycan array binding signal (z-score),[4],-0.544
same,glycan array binding signal (z-score),[5],-0.482
same,glycan array binding signal (z-score),Neu5Ac(a2-3)Gal,-0.692
same,glycan array binding signal (z-score),[6],-0.211
same,glycan array binding signal (z-score),[7],-0.519
same,glycan array binding signal (z-score),[8],-0.547
same,glycan array binding signal (z-score),[9],-0.308
same,glycan array binding signal (z-score),[10],2.38
same,glycan array binding signal (z-score),[11],-0.526
same,glycan array binding signal (z-score),[12],0.001
same,glycan array binding signal (z-score),[13],1.73
same,glycan array binding signal (z-score),[14],-0.086
same,glycan array binding signal (z-score),[15],-0.729
same,glycan array binding signal (z-score),[16],0.664
same,glycan array binding signal (z-score),[17],-0.409
same,glycan array binding signal (z-score),[18],-0.231
same,glycan array binding signal (z-score),[19],-0.005
same,glycan array binding signal (z-score),[20],-0.189
same,glycan array binding signal (z-score),[21],-0.652
same,glycan array binding signal (z-score),[22],-0.454
